Legend:
Test in all cases: log2 ratio of Biotin-Ahx-Ub-VS probe labelling (fragment/DMSO); higher = less target engagement (more negative = stronger competition), active = hit call of the paper (q ≤ 0.05, log2 ratio ≤ -1)
Settings in all cases: compound concentration: 200 uM; treatment time: 3 h
USP34 = USP34 (UniProt Q70CQ2)
How it was run: (§1)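 HEK293T lysate in Tris/CHAPS/IGEPAL buffer with protease inhibitors (495 µg per sample) was given fragment at 200 µM or vehicle for 3 h, in triplicate. It then received Biotin-Ahx-Ub-VS at 0.5 µM final for 1 h. Labelled DUBs were NeutrAvidin-enriched, digested with LysC and trypsin, and run by diaPASEF LC-MS/MS. Values are average log2 fragment/vehicle ratios by unpaired t-test on global-median-normalised Spectronaut quantities of proteins with ≥2 unique peptides.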

USP36 = target: T1, USP36 (UniProt Q9P275)
T1 sequence (whole entry): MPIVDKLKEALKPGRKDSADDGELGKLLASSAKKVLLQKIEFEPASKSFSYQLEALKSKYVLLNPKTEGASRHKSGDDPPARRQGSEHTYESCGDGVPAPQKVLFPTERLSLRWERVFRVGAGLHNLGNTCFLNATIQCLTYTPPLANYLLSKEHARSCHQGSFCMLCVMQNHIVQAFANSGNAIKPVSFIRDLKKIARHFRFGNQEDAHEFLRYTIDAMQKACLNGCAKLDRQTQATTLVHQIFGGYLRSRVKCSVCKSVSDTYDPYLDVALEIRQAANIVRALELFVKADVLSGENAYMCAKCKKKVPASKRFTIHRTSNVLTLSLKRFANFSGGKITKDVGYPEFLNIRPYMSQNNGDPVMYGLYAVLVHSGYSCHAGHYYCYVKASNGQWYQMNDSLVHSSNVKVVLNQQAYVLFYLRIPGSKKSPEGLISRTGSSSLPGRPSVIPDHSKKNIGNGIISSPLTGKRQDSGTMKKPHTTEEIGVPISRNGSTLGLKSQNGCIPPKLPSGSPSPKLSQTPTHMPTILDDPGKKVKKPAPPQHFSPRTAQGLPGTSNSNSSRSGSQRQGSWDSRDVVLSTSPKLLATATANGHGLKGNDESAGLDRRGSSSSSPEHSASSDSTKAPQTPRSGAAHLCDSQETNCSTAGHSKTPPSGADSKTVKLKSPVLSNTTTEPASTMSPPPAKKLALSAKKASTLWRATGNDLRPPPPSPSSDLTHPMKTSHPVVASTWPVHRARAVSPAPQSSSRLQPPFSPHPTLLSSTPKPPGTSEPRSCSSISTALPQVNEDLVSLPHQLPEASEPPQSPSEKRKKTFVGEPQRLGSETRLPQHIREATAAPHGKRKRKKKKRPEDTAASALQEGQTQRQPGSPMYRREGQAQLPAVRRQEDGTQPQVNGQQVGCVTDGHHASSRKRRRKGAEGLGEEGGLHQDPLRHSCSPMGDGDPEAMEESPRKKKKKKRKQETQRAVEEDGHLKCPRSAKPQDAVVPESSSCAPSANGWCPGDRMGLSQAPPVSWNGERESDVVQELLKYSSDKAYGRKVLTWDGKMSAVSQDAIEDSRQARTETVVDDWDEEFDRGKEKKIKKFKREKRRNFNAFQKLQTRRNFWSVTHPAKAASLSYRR
How it was run: as §1

USP38 = target: T2, USP38 (UniProt Q8NB14)
T2 sequence (whole entry): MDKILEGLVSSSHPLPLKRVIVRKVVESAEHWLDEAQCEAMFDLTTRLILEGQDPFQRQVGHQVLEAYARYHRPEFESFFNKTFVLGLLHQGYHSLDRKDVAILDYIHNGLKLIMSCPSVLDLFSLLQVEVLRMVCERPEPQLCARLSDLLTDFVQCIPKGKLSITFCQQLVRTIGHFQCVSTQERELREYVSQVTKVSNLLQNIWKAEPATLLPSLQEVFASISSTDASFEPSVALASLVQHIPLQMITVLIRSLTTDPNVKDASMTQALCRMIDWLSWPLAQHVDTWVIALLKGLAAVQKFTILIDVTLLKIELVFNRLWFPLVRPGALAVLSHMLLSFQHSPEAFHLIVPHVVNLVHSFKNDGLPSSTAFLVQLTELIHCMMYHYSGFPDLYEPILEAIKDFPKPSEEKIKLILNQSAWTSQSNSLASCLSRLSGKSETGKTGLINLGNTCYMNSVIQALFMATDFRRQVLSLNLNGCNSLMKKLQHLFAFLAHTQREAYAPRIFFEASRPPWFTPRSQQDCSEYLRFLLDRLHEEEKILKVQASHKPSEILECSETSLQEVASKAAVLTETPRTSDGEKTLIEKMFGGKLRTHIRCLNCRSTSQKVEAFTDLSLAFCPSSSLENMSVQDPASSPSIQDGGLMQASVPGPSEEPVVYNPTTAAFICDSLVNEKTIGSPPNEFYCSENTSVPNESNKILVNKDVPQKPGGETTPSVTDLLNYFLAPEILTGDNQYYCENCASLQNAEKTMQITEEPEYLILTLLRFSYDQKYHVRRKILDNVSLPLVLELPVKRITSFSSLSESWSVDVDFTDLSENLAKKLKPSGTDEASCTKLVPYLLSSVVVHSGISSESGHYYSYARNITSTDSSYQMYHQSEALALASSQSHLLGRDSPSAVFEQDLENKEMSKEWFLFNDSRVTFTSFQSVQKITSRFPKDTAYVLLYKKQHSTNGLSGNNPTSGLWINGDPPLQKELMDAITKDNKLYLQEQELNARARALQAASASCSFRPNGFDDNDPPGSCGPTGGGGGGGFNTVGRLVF
How it was run: as §1

USP39 = target: T3, USP39 (UniProt Q53GS9)
T3 sequence (whole entry): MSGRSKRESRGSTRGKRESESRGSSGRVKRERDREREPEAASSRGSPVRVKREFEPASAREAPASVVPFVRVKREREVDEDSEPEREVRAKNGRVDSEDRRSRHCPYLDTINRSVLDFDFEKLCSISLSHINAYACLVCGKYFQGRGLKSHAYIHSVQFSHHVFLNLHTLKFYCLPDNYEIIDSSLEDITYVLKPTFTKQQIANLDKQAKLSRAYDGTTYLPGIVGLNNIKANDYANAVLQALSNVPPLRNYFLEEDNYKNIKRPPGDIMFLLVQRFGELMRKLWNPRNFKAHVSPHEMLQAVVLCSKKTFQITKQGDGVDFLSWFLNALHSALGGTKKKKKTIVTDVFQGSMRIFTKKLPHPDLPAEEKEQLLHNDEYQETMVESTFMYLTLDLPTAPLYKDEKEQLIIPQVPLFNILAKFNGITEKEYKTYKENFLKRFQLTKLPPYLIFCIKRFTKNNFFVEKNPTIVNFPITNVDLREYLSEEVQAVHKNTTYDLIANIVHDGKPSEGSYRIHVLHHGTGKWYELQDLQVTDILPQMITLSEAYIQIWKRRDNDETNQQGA
How it was run: as §1

USP4 = target: T4, USP4 (UniProt Q13107)
T4 sequence (whole entry): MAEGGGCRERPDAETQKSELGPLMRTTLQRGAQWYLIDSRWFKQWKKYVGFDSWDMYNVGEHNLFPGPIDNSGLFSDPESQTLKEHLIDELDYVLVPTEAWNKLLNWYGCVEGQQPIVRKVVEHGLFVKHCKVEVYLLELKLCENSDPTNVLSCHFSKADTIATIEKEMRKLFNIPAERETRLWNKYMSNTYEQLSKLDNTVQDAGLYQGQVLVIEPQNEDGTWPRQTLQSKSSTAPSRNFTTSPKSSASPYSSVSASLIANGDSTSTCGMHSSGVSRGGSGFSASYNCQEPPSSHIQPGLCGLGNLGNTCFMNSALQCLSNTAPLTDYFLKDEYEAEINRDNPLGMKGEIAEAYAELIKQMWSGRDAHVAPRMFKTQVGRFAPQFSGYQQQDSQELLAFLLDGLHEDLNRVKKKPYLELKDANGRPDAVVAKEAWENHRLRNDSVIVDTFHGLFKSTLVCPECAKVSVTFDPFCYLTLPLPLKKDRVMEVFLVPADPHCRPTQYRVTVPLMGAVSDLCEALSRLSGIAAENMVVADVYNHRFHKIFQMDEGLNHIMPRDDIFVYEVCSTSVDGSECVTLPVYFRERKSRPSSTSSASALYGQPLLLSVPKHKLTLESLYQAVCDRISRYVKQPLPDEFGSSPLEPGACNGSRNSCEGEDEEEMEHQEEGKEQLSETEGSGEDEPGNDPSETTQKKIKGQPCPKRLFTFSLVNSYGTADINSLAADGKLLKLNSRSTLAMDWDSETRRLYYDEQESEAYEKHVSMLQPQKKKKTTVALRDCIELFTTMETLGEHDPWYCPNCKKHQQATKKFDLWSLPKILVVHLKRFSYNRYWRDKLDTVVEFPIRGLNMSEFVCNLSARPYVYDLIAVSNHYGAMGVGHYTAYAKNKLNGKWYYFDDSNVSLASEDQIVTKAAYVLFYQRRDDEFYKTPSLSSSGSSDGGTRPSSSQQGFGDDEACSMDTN
How it was run: as §1

Measured: log2 ratio of Biotin-Ahx-Ub-VS probe labelling

Sequence of USP34 (Q70CQ2 whole entry, the tested form may be a part): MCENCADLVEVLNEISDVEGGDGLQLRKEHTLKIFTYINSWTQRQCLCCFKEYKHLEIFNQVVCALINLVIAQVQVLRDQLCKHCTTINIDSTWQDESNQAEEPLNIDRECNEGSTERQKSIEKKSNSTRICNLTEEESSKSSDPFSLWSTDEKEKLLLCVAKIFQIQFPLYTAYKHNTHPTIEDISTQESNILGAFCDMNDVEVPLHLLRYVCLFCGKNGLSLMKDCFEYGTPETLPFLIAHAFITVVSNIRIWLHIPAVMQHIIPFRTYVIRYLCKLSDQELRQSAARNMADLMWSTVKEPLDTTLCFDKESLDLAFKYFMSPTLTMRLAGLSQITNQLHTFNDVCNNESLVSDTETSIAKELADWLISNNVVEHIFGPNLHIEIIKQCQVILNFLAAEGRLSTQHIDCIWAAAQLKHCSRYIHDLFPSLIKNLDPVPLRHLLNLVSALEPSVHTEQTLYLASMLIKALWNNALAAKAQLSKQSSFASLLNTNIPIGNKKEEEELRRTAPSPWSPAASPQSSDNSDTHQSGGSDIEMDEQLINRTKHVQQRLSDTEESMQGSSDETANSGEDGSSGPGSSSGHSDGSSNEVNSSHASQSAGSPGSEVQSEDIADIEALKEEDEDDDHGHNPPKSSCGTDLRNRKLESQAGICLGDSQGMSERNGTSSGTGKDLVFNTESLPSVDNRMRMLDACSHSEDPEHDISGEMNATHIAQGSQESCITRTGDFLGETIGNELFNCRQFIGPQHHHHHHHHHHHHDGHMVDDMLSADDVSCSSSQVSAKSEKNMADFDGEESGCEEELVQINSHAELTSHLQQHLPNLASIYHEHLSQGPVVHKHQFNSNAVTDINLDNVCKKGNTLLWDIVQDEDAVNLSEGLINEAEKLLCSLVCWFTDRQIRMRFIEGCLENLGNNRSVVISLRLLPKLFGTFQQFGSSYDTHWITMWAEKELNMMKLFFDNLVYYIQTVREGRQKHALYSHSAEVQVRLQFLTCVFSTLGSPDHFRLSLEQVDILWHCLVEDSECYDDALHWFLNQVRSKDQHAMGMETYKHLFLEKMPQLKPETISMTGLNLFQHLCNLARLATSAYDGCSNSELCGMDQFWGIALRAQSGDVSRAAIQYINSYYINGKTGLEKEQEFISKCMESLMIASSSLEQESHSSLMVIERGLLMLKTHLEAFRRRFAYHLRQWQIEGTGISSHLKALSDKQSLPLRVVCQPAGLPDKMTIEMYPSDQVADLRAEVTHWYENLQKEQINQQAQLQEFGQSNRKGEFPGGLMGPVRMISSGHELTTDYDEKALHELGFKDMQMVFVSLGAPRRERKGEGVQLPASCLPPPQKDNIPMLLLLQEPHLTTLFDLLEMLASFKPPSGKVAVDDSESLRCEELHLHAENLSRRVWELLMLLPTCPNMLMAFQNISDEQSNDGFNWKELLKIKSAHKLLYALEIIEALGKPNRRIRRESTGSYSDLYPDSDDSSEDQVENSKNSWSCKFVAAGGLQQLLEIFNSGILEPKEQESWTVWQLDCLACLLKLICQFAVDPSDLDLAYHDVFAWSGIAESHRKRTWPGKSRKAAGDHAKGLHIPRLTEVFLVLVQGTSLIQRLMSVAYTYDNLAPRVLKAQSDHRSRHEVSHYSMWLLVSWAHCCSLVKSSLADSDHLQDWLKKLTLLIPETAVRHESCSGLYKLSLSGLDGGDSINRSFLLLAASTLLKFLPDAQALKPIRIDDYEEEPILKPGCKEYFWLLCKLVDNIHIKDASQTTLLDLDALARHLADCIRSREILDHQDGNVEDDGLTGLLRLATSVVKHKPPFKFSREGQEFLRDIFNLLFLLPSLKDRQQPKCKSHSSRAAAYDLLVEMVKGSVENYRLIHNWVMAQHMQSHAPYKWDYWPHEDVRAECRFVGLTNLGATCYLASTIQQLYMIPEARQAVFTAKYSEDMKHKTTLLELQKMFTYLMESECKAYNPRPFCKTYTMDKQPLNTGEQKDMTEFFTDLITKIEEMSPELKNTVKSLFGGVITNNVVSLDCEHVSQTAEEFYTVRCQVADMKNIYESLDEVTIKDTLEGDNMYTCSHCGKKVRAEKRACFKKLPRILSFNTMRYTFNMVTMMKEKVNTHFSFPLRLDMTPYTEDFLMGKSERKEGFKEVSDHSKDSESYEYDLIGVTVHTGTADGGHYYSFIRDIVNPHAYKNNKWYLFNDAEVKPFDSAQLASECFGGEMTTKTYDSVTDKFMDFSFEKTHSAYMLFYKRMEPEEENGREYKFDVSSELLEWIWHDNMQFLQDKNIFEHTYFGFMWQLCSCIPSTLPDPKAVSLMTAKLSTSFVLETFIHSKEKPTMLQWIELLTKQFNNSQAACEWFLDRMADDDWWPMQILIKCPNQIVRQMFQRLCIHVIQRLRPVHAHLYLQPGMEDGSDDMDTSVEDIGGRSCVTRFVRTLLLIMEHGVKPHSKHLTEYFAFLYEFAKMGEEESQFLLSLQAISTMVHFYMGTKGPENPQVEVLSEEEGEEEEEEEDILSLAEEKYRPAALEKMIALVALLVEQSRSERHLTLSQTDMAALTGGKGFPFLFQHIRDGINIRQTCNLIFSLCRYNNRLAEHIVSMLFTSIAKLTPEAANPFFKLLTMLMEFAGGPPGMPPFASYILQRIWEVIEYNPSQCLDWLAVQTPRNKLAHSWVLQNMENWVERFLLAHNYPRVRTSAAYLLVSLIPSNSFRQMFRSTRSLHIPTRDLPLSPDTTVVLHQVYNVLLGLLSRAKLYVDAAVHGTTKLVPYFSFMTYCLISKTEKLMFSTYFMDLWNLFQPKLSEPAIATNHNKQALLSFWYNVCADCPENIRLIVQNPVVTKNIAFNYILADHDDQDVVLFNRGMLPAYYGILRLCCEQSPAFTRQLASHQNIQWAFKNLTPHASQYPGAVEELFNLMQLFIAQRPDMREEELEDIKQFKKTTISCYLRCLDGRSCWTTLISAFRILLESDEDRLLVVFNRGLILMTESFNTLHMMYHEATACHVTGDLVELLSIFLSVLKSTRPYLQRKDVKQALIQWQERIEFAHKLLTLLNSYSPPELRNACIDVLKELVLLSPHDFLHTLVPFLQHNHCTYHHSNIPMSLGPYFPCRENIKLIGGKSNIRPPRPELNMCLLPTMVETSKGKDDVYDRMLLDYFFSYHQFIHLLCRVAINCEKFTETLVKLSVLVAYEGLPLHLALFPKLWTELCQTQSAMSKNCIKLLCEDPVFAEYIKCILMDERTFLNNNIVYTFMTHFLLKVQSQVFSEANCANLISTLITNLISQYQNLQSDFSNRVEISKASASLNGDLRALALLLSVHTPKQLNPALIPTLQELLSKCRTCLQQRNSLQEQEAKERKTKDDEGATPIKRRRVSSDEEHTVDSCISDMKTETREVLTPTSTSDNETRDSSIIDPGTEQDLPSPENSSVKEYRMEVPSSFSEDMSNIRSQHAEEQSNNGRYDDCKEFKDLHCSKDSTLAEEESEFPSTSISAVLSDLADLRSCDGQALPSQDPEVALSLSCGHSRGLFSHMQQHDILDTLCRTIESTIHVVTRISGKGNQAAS

Cc1ccccc1OCC(=O)N1CCN(C(=O)CCl)CC1
inactive: USP34 -0.131 | USP36 -0.102 | USP38 -0.159 | USP39 0.114 | USP4 -0.0294

— the supplement of paper PMC11732987, “Enantioselective OTUD7B fragment discovery through chemoproteomics screening and high-throughput optimisation” (Communications Chemistry, 2025)
